From PubChem BioAssay (NCI) come the findings set out here.

Compounds without any hit were thinned out: in the full panel of roughly 83,000, 20% have a hit.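 The test compound was applied at a single concentration to cells in 96-well plates for 48 hours, and percent growth was recorded.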 Unmarked numbers belong to inactive results. Active and inactive are the calls of the source. The calls were made as follows: active = growth percent below 10; inactive = the rest.

Holding throughout (assay): NCI-60 one-dose screen, 48 h (100 = growth as untreated, 0 = no growth, -100 = all killed)
Holding throughout (conditions): 10 µM unless noted

Experiment [1] has as its system HCT-15 colon.
Experiment [2] deals with HT29 colon.
The test system of experiment [3] is SNB-75 CNS.
Experiment [4] has as its system SNB-19 CNS.
Experiment [5] concerns U251 CNS.
The test system of experiment [6] is PC-3 prostate.
Experiment [7] relates to SK-MEL-5 melanoma.
Experiment [8] concerns UACC-62 melanoma.
Experiment [9] relates to LOX IMVI melanoma.
Experiment [10] concerns SK-MEL-28 melanoma.

As for `Nc1cc(N)nc(SCC(=O)O)n1`, the growth is 110% in experiment [1]; 85.1% in experiment [2]; 100% in [3]; 100% in [4]; 93.4% in experiment [5]; 89.9% in experiment [6]. In addition, the growth is 99.8% in experiment [7], 99.1% in experiment [8], 97.4% in [9] and 106% in [10].

On to `CSc1nc(-c2ccc(F)cc2)c(C#N)c(N2CCOCC2)n1`, for which the growth was 98.6% in experiment [1]; 92.3% in [2]; 73.8% in [3]; 92.9% in experiment [4]; 89.3% in [5]; 89.9% in [6]. The growth is 94.8% in [7], 78.9% in experiment [8], 99.2% in experiment [9] and 101% in experiment [10].

`COc1ccccc1-c1ccc2nc(NC(=O)Nc3cc(C(F)(F)F)cc(C(F)(F)F)c3)sc2c1`: the growth is 9.74% (active) in experiment [1]; 4.76% (active) in experiment [2]; 8.11% (active) in experiment [3]; 25.1% in experiment [4]; 12.5% in [5]; 13.5% in [6]. Also, the growth is -86.1% (active) in [7], 10.8% in experiment [8], 5.02% (active) in [9] and 31.1% in experiment [10].

With `OCCNc1nc(NCCO)nc(Nc2ccc(C3=NN(c4cc(Cl)cc(Cl)c4)C(c4ccc(C(F)(F)F)cc4)C3)cc2)n1` (stereo not given), the growth in experiment [1] was 17.5%; in [2], 10.5%; in [3], -1.68% (active); in [4], 44.4%; in [5], 19.3%; in experiment [6], 19.2%. Moreover, the growth in experiment [7] was 52.7%; in experiment [8], 47.1%; in experiment [9] it was -48.5% (active); in experiment [10] it was 44.8%.

With `C=C(C)[C@@H]1CC[C@]2(C(=O)O)CC[C@]3(C)[C@H](CC[C@@H]4[C@@]5(C)C[C@@H](CC#Cc6ccc(Cl)cc6)C(=O)C(C)(C)[C@@H]5CC[C@]43C)[C@@H]12`, the growth is 45.5% in [1]; 30.1% in [2]; 70% in experiment [3]; 54% in experiment [4]; 28.1% in experiment [5]; 25.9% in [6]. In addition, the growth in experiment [7] was 51.8%; in experiment [8] it was -20.2% (active); in experiment [9] it was 59.6%; in experiment [10], -23.1% (active).

Consider `COc1ccc(NC(=O)Nc2ccc(Nc3nc(C)cc(Nc4ccc(C)cc4)n3)cc2)cc1`, for which the growth in [1] was -78.9% (active); in experiment [2] it was -84.8% (active); in experiment [3], -92.8% (active); in experiment [4] it was -69.2% (active); in experiment [5], -83.9% (active); in experiment [6], -93.3% (active). Moreover, the growth in [7] was -72.7% (active); in experiment [8], -83% (active); in experiment [9] it was -85.3% (active); in [10], -76.8% (active).

As to `Cc1nccc2c3ccc(OCc4cn(-c5ccc(Br)cc5)nn4)cc3n(CC(C)C)c12`, the growth is 36.4% in [1]; 4.32% (active) in experiment [2]; 89.5% in experiment [3]; 59.6% in experiment [4]; 36.9% in experiment [5]; 30.7% in experiment [6]. Besides, the growth in [7] is 13.1%; in [8], 38.4%; in [9] it was 52.2%; in experiment [10], 67.2%.

Take `COC(=O)c1cncc(C(=O)Nc2ccc(-n3cnc4ccccc43)cc2)c1`: the growth is 100% in [1]; 96.5% in experiment [2]; 117% in [3]; 99.1% in experiment [4]; 91.4% in experiment [5]; 92.1% in experiment [6]. Further, the growth in [7] is 93.9%; in experiment [8], 93.4%; in experiment [9] it was 96.4%; in experiment [10], 103%.

Regarding `Oc1ccccc1-c1nc2c3ccccc3c3ccccc3c2o1`, the growth in [1] is 92.1%; in experiment [2], 106%; in experiment [3] it was 89.7%; in experiment [4] it was 95.7%; in experiment [5], 82%; in experiment [6] it was 77.8%. In addition, the growth in experiment [7] is 98.6%; in experiment [8], 88.4%; in experiment [9], 90.6%; in experiment [10], 117%.

Regarding `O=C(NCc1ccccc1)c1ccc2c(c1)NC(=O)[C@@H]1CCCN21`, the growth in [1] is 99.6%; in experiment [2] it was 103%; in experiment [3], 86.6%; in [4], 94.6%; in experiment [5], 102%; in experiment [6], 103%. For the same compound, the growth in experiment [7] is 101%; in experiment [8], 93.7%; in experiment [9] it was 91.2%; in experiment [10] it was 103%.

Turning to `Cc1ccc(CS/C(=C\c2ccc([N+](=O)[O-])cc2)C(=O)c2ccc(F)cc2)cc1`, the growth in experiment [1] was -6.39% (active); in experiment [2] it was -20.1% (active); in experiment [3] it was 79.8%; in experiment [4], 34.6%; in experiment [5], -20.4% (active); in [6], 40.9%. Moreover, the growth was 62.7% in experiment [7], 30.9% in experiment [8], -4.93% (active) in experiment [9] and 93.5% in experiment [10].

As to `CCOC(=O)C(=Cc1c(-c2ccccc2)[nH]c2ccccc12)C(=O)OCC`, the growth was 36.5% in experiment [1]; 31% in experiment [2]; 48.4% in experiment [3]; 106% in experiment [4]; 52.9% in experiment [5]; -16% (active) in experiment [6]. Also, the growth in [7] is 41.6%; in [8], 43.5%; in experiment [9], 57.3%; in [10] it was 62.5%.

`COc1cc(NCC(=O)Nc2cc(Nc3ccc(C)cc3)ncn2)c(Cl)c(OC)c1Cl`: the growth was 89.9% in experiment [1]; 95.3% in [2]; 78.4% in [3]; 95.9% in experiment [4]; 87.2% in [5]; 69.1% in experiment [6]. In addition, the growth is 91.6% in [7], 75.3% in [8], 84.5% in [9] and 107% in experiment [10].

For the compound `Cc1c(Cl)cccc1NC(=O)c1sc2nc3c(cc2c1N)CN(Cc1ccccc1)CC3`, the growth is 33.6% in experiment [1]; 8.14% (active) in [2]; 41.9% in experiment [3]; 38.4% in experiment [4]; 31.9% in experiment [5]; 43.1% in [6]. In addition, the growth is 49.1% in [7], 40.2% in experiment [8], 40.4% in experiment [9] and 71.1% in experiment [10].

In the case of `CC(C)Cc1cc(CNC(=O)C2[C@H]3CN(C(=O)c4ccccc4)C[C@@H]23)nn1-c1ccccc1` (stereo not given in full), the growth in experiment [1] is 99.3%; in experiment [2], 66.5%; in [3], 105%; in experiment [4] it was 107%; in [5], 90.1%; in [6], 90.8%. Further, the growth in experiment [7] is 99%; in experiment [8], 88.2%; in experiment [9], 91.9%; in [10], 93.5%.

Regarding `COc1ccc2nc(-c3ccc(OC)c(OC)c3)cc(-c3nnc(SCC(=O)Nc4ccc(C(C)=O)cc4)o3)c2c1`, the growth in experiment [1] is 100%; in experiment [2] it was 105%; in [3] it was 91.6%; in experiment [4], 101%; in [5] it was 97.7%; in [6], 95%. For the same compound, the growth in experiment [7] was 94.1%; in [8], 102%; in experiment [9], 102%; in [10], 113%.

`C=C(C)[C@@H]1CC[C@]2(C(=O)n3ccnc3)CC[C@]3(C)[C@H](CC[C@@H]4[C@@]5(C)CCCNC(C)(C)[C@@H]5CC[C@]43C)[C@@H]12`: the growth was 3.01% (active) in [1]; 1.76% (active) in [2]; 81.1% in [3]; 52.6% in [4]; -45.5% (active) in experiment [5]; 12.9% in experiment [6]. Further, the growth in [7] is -97.9% (active); in [8] it was 31.9%; in experiment [9], -92% (active); in [10], -51.5% (active).

Take `NC(=O)CN1C(=O)c2ccccc2C1=O`: the growth in experiment [1] was 100%; in experiment [2] it was 102%; in [3] it was 86.4%; in [4] it was 98.4%; in experiment [5], 103%; in experiment [6], 99.5%. The growth in experiment [7] was 99.2%; in [8] it was 95.7%; in [9], 103%; in experiment [10] it was 106%.

`O=C(CSC(=S)N1CCCCC1)Nc1ccccc1`: the growth was 99.1% in experiment [1]; 91.2% in experiment [2]; 93.1% in [3]; 99.6% in [4]; 97.6% in [5]; 92.6% in experiment [6]. In addition, the growth in [7] is 97.5%; in experiment [8], 91.6%; in experiment [9] it was 94.2%; in [10], 104%.

Regarding `COc1ccc2[nH]c(-c3ccccc3)c(C=C(C#N)C#N)c2c1`, the growth is 36.3% in experiment [1]; 17.2% in experiment [2]; -5.72% (active) in experiment [3]; 73.2% in [4]; 35.2% in experiment [5]; 13.2% in [6]. In addition, the growth in [7] was 8.94% (active); in [8] it was 22.1%; in experiment [9] it was 42.6%; in experiment [10] it was 44%.

`CCOC(=O)c1c(-c2ccc(O)cc2)c(C#N)c2c(C#N)c(N)nn2c1N`: the growth in experiment [1] is 76%; in experiment [2] it was 43%; in experiment [3] it was 65.7%; in [4] it was 74.8%; in [5], 63.3%; in experiment [6], 68.9%. Besides, the growth in experiment [7] is 52.9%; in [8], 36.9%; in experiment [9] it was 55.2%; in experiment [10], 68.6%.

Turning to `COc1ccc(/C=C/C(=O)/C=C(/C=C/c2ccc(OC)c(OC)c2)OB(F)F)cc1OC`, the growth was 0.848% (active) in experiment [1]; 3% (active) in [2]; 76.8% in experiment [3]; 52.9% in experiment [4]; 8.37% (active) in experiment [5]; 31.5% in [6]. Moreover, the growth was 56.6% in experiment [7], 52.6% in [8], 5.12% (active) in experiment [9] and 29.6% in experiment [10].
